Screens as filed in PubChem.
DRD3 agonist: activates the human D3 dopamine receptor. AID 652048. P35462. D3R DiscoveRx beta-arrestin cells, luminescence, 90 min. max activation, %. 410,000 compounds, 0.58% hits; in the data active = max activation above about 30%
Target sequence (P35462 whole entry, looked up): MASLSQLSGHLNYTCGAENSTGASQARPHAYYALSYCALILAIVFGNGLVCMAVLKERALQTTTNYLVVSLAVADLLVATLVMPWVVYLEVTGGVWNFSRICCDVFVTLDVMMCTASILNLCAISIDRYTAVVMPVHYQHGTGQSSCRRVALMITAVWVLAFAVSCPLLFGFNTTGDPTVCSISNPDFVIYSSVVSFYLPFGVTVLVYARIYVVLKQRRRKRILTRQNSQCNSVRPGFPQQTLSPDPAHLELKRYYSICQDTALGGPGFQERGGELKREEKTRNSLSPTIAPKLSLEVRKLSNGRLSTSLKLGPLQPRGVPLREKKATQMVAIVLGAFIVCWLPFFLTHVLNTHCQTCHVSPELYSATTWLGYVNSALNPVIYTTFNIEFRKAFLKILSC
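Cells at 1500/well, incubated overnight, then treated with pinned compounds (dopamine as control) for 90 min at 37 degrees C. DiscoveRx reagent added for 30 - 60 minutes at room temperature; luminescence read.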
D3 antag: antagonists of human D3 dopamine receptor; P35462; D3R cells, DiscoveRx beta-arrestin luminescence, antagonist mode; stronger effect = lower value; max response, negative = inhibition, %; 360,000 compounds, 2.5% hits; in the data active = max response below about -50%; inconclusive = no clear call, values can overlap the other calls
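Cells plated overnight at 1500 cells/well, then exposed to library compounds with dopamine controls for 90 minutes at 37 degrees C. DiscoveRx reagent added for 30–60 minutes at room temperature; luminescence read, quantitative HTS format.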
Integrin act MD: integrin-mediated muscular dystrophy alleviation activation; alpha7betagal myoblasts, beta-gal FDG fluorescence, 48 h; Potency, µM (highest dose often 38.3 µM), usual class: activators; 350,000 compounds, 0.064% hits; AID 624291; active = well fitted activation curve with a large enough effect; inconclusive = small, poorly fitted or top-dose-only effect; inactive = no such curve, though single readings can be large or run the other way; note: nearly all actives have a fitted effect of over 60% in size
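alpha7betagal+/- myoblasts (passage 13, 250/well) treated 48 h at 37C with compounds at 1:260 dilution of DMSO stock. Lysed, then beta-galactosidase activity read as FDG fluorescence (ex 480/em 540) after 30 min, with pre-read for autofluorescence.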
Of the large screens only hits and unclear results are named; the others gave an inactive call. Sampled rows, rich in hits. Any-hit rate of the full collection: about 2.9%.

CCN(CC)S(=O)(=O)c1cccc(NC(=O)COc2ncnc3sccc23)c1	D3 antag -63.1
CCN(CC)CCN(C(=O)c1ccc2c(c1)OCCO2)c1nc2c(Cl)cccc2s1	D3 antag -62.7
Cc1cc(C)n2c(=S)[nH]nc2n1	none
CCOc1ccc(CCN2C(=S)N([C@@H](Cc3ccccc3)CN3CCC[C@@H]3CN3C(=S)NC[C@@H]3Cc3ccc(O)cc3)C[C@@H]2CC(C)C)cc1	none (no result: Integrin act MD)
CC(Oc1ccc(Br)cc1)C(=O)Nc1ccc(S(=O)(=O)NC2=NCCCCC2)cc1 (stereo unspecified)	none
Cc1cccc(C)c1-n1nnnc1C(c1ccnc2ccccc12)N1CCN(CC(=O)NC(C)C)CC1 (stereo unspecified)	none (no result: Integrin act MD)
O=C(NCc1cccnc1)/C(=C/c1ccc(-c2ccc(Cl)cc2)o1)S(=O)(=O)c1ccccc1	D3 antag inconclusive
CCn1c(C(=O)NCc2ccccc2C)cc2oc3ccccc3c21	DRD3 agonist 49.1 (no result: D3 antag, Integrin act MD)
N#CCCN1CCN(S(=O)(=O)c2ccc(S(=O)(=O)N3CCCCCC3)cc2)CC1	none
O=C(N/N=C/c1ccc(-c2ccccc2Cl)o1)c1ccccc1	D3 antag inconclusive
O=C(COC(=O)CNC(=O)c1ccc2c(c1)OCO2)Nc1ncc(Cl)cc1Cl	none
Cc1nn(-c2cc(N3CCCCC3)ccc2[N+](=O)[O-])c(=O)c2ccccc12	D3 antag inconclusive
O=C(NC1CCCC1)C1CCC(CNS(=O)(=O)c2ccccc2)CC1 (stereo unspecified)	none
CN(CC(=O)Nc1ccc(F)cc1)C(=O)CCc1nc2ccccc2c(=O)[nH]1	D3 antag -54.3
COc1ccccc1/C=N/NC(=O)CC(=O)Nc1ccc(Cl)c(Cl)c1	D3 antag -65
COc1ccc(NC(=O)CSc2n[nH]c(C(C)C)n2)c([N+](=O)[O-])c1	none
CN(CC(=O)Nc1ccccc1Br)C(=O)CCc1ccccc1	none
O=C(CCc1ccccc1)NNC(=O)Nc1ccc(Cl)cc1	none
CC(=O)Nc1cccc(N)c1	none (no result: Integrin act MD)
Clc1ccccc1N1CCN(Cc2ccco2)CC1	D3 antag -56.3
COc1ccccc1Nc1nc(N)nc(CN2CCN(c3ccccc3)CC2)n1	D3 antag inconclusive
CSCCC(NS(=O)(=O)c1ccccc1)C(=O)OCc1nc2ccsc2c(=O)[nH]1 (stereo unspecified)	none
Cc1nn(C(=O)CNS(=O)(=O)c2ccccc2)c(C)c1Sc1ccc(Cl)cc1	none
CC(=O)N1CCOc2cc(S(=O)(=O)Nc3c(C)cccc3C(C)C)c(Cl)cc21	none (no result: D3 antag, Integrin act MD)
Cc1csc(SCC(=O)NCc2cccs2)n1	none
CCCCOc1ccc(C(NC(=O)OCC)NC(=O)OCC)cc1	none
Cc1ccc(-c2nc(Nc3ccc(O)cc3)c3ccccc3n2)cc1	none
CC(=O)O[C@@]12CO[C@@H]1C[C@H](O)[C@@]1(C)C(=O)[C@H](O)C3=C(C)[C@@H](OC(=O)[C@H](O)[C@@H](NC(=O)OC(C)(C)C)c4ccccc4)C[C@@](O)([C@@H](OC(=O)c4ccccc4)[C@H]21)C3(C)C	none (no result: D3 antag, Integrin act MD)
CC(C)[C@@H]1Cc2[nH][nH]c(=O)c2[C@H](C)O1	none (no result: Integrin act MD)
NC(=O)CSc1nc2scc(-c3ccco3)c2c(=O)n1-c1ccccc1	none
CCOc1cc(OCC)cc(C(=O)NCCN2CCC(n3c(=O)[nH]c4ccccc43)CC2)c1	D3 antag -95 (no result: Integrin act MD)
OCCC1CN(Cc2cc3ccccc3o2)CCN1Cc1ccc(F)cc1 (stereo unspecified)	D3 antag inconclusive
COc1ccc2c(c1OC)C(=O)OC2CC(=O)c1ccc(O)cc1 (stereo unspecified)	none
CCOc1ccccc1N1CCN(CC(=O)NC(C)c2ccccc2)CC1 (stereo unspecified)	D3 antag -89
Cc1nc(N2CCN(S(=O)(=O)c3cccs3)CC2)c2c(-c3ccccc3)c(C)sc2n1	none
CCC1C(=O)NCCN1C(=O)c1cccc(OC2CCN(S(=O)(=O)N(C)C)CC2)c1 (stereo unspecified)	none
Cn1c(=O)n(CCOc2ccc(Cl)cc2Cl)c2ccccc21	none
COc1cccc(NC(=S)N(CCCN2CCOCC2)C(C)c2cc3ccccc3o2)c1 (stereo unspecified)	D3 antag -55, Integrin act MD inconclusive
O=C(Nc1cccc(C(F)(F)F)c1)c1cc(-c2cccs2)on1	D3 antag -65
CN(C)CCC(=O)C(Cc1ccccc1)c1ccccc1 (stereo unspecified)	D3 antag -111.8
CCOc1ccc(N(CCCCO)C(=S)NC(=O)c2ccc(C)c(Br)c2)cc1	DRD3 agonist 34.8
Cc1ccc(Nc2nc(N/N=C/c3c[nH]c4ccccc34)nc(N3CCOCC3)n2)cc1	none
CN(C)c1ccc(/C=C/c2noc(-c3ccccc3O)n2)cc1	none (no result: D3 antag, Integrin act MD)
COc1ccc(NC(=O)N2CCN(c3nc(-c4cccc(OC)c4)cs3)CC2)cc1	DRD3 agonist 51
CCc1oc(C(=O)O)cc1CN(CC)CC	D3 antag -66
O=C1N=c2ccccc2=C1c1c(O)n(-c2cccc(F)c2)[nH]c1=O	D3 antag inconclusive
Cc1onc(-c2ccccc2)c1C(=O)Nc1nnc(-c2ccncc2)s1	none
Cc1cccc(OCC(=O)Nc2ccc3c(c2)nc(CCN2CCCCC2)n3C)c1	none
CC(C)NCCCCOc1ccc(Br)cc1Cl	D3 antag -71
CC(=O)c1sc2nc(SCC(=O)NCCc3ccccc3)[nH]c(=O)c2c1C	none
Cc1nn2c(NCCN3CCOCC3)c3c(nc2c1-c1ccccc1)CCCC3	none
CN(C(=O)c1cnc(N2CCOCC2)c2ccccc12)c1ccccc1F	none (no result: D3 antag, Integrin act MD)
COc1cc(C2c3c(-c4ccccc4O)n[nH]c3C(=O)N2CCO)ccc1OCc1ccccc1 (stereo unspecified)	none (no result: D3 antag, Integrin act MD)
O=C(CCc1nc2ccccc2[nH]1)Nc1ccc(F)cc1	none
CSc1cccc(NC(=O)C2CCCN2S(=O)(=O)c2ccc(Br)s2)c1 (stereo unspecified)	D3 antag inconclusive
O=C(Cc1cccc([N+](=O)[O-])c1)Nc1cccc(C(=O)N2CCOCC2)c1	D3 antag -51.0
Cc1ccc(C(=O)N/C(=C/c2cccc([N+](=O)[O-])c2)C(=O)NC(C)C)cc1	none
CC(C)(C)NC(=S)N/N=C/c1c(Cl)cccc1Cl	Integrin act MD inconclusive
CCCCCC(=O)NNC1=NCC(Cc2ccccc2)S1 (stereo unspecified)	none
CC(NC(=O)C12CC3CC(CC(C3)C1)C2)c1ccc2c(c1)OCCO2 (stereo unspecified)	DRD3 agonist 32
COc1ccc(C)cc1S(=O)(=O)Nc1cccc(C)c1	none
CC[C@@]12C(=O)N(c3cccc(Cl)c3)C(=O)N1[C@H](c1cccc(C)c1)[C@@H]1C(=O)N(Cc3ccccc3)C(=O)[C@@H]12	D3 antag inconclusive
COc1cccc(OC2(C)CCN(Cc3ccc(-c4ccccn4)cc3)C2)c1 (stereo unspecified)	D3 antag inconclusive (no result: Integrin act MD)
Cc1cc(S(=O)(=O)N2CCCC2)ccc1OCC(=O)NCc1ccccn1	none
COCOc1cccc(CN2CCC(C)(Oc3cccc(C#N)c3)C2)c1 (stereo unspecified)	D3 antag -50.4 (no result: Integrin act MD)
